# Bioassay records deposited in PubChem BioAssay by several laboratories.
# SENP8 block-1: SENP8 protease inhibitors, primary screen, biochemical, luminescence; Sentrin-specific protease 8 (Homo sapiens), Q96LD8; purified SENP8, Z-RLRGG-aminoluciferin cleavage; inhibition, % at 10 µM; actives 1.2% (n = 330,000); in the data active means inhibition above about 50%
# Target sequence (Q96LD8 whole entry, looked up): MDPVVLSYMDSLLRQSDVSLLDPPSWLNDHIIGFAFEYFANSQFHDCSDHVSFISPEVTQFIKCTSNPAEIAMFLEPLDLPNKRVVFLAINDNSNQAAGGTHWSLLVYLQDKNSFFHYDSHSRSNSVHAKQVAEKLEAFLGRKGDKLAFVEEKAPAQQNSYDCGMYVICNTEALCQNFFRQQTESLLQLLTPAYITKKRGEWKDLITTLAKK
# SENP8 block-2: human SENP8 protease inhibitors, primary screen, biochemical, fluorescence, Nedd8 protein substrate, uHTS; Sentrin-specific protease 8 (Homo sapiens), Q96LD8; recombinant SENP8; inhibition, % at 20 µM; actives 0.64% (n = 360,000); AID 602440, 2012; in the data active means inhibition mostly above about 40%, no sharp cut-off; inactive means mostly below about 27%
# HSP90 inh: HSP90 inhibitors, primary screen, cell lysate, luminescence; Heat shock protein HSP 90 (rabbit reticulocyte lysate; luciferase refolding); Rabbit reticulocyte lysate, luciferase refolding luminescence, 3 h; inhibition, % at 5.6 µM; actives 0.91% (n = 290,000); AID 1789, 2009;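 active means inhibition above the screen-wide mean plus 3 SD, computed separately per campaign, cut at about 16% in these data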;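 further: inhibitors lower the luminescence because luciferase stays unfolded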
# SENP6 inh: SENP6 protease inhibitors, primary screen, biochemical, luminescence, uHTS. Sentrin-specific protease 6 (Homo sapiens), Q9GZR1. Recombinant SENP6 catalytic domain, aminoluciferin luminescence. inhibition, % at 10 µM. actives 1.8% (n = 330,000);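 active means inhibition above about 50% at the single tested dose, limit read from the data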
# SENP7 block: SENP7 protease inhibitors, primary screen, biochemical, luminescence, uHTS; AID 434973, 2010; actives 1.5% (n = 330,000); recombinant SENP7, Z-RLRGG-aminoluciferin luminescence, 40 min; inhibition, % at 5 µM; Sentrin-specific protease 7 (Homo sapiens), Q9BQF6;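 active means inhibition above about 50% at the single test dose, limit read from the data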
# Target sequence (Q9BQF6 706-1050 limits assumed): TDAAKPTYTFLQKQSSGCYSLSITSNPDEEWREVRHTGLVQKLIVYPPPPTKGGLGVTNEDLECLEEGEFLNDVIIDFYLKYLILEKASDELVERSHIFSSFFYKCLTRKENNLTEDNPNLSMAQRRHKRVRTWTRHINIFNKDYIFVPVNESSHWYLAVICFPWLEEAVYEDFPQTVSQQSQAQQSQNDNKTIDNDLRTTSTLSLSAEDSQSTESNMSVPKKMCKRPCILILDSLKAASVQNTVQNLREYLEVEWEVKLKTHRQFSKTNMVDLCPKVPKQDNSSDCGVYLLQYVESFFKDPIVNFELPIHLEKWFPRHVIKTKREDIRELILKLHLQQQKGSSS
# Platelet DG rel: inhibitors of platelet dense granule secretion, primary screen, cell-based, MLPCN, human platelets. human platelet-rich plasma, SFLLRN dense granule ATP release, luminescence. inhibition, %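 (compounds screened at 7.5 µM in platelet-rich plasma)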. actives 0.22% (n = 300,000);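 active means mean replicate score, as percent of positive control, at or above 50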
# SENP8 conf: human SENP8 protease inhibitors, confirmation, biochemical, Nedd8 protein substrate, single concentration; shares compounds with SENP8 block-2; purified SENP8, Nedd8-AMC/pro-Nedd8 cleavage fluorescence, 30 min; inhibition, % at 25 µM; actives 15% (n = 1,400); in the data active means inhibition mostly above about 39%, no sharp cut-off; inactive means mostly below about 34%
# Hits are given with their value; 0 = inactive; - = no result shown. Most compounds without a hit are left out; they make up all but 2.8% or so of the library.
SMILES,SENP8 block-1,SENP8 block-2,HSP90 inh,SENP6 inh,SENP7 block,Platelet DG rel,SENP8 conf
CCOC(=O)C1(CC2CCCCO2)CCN(Cc2cn[nH]c2-c2cccc(F)c2)CC1 (stereo not given),0,45.2,0,0,0,0,0
Cc1nn(-c2ccccc2)c2sc(C(=O)O)cc12,0,0,0,0,0,0,-
COc1cc(F)ccc1-c1csc(C(NC(C)=O)c2ccc(F)c(F)c2)n1 (stereo not given),-,0,-,-,-,-,-
COc1ccc(-c2csc(-c3ccc(O)cc3)n2)cc1,0,0,0,0,0,0,-
C(=N\NC1=Nc2cccc3cccc1c23)/c1cccnc1,0,51.4,0,0,0,0,0
CCN1CCN(c2ncnc3c2cnn3-c2ccc(Cl)cc2)CC1,0,0,-,0,0,0,-
COc1ccc(CNC(=O)C2CCN(S(=O)(=O)c3cccc4nonc34)CC2)cc1,0,0,0,0,0,0,-
CCN1C(=O)[C@H]2[C@@H](c3ccc(C(F)(F)F)cc3)N[C@]3(CCCN(Cc4ccc(F)cc4)C3=O)[C@H]2C1=O,-,0,-,-,-,-,-
O=C1CSC(c2c(F)cccc2Cl)N1c1cccc(F)c1 (stereo not given),0,44,0,0,0,0,0
CCN(CC)CCn1c(OC)cc(=O)[nH]c1=O,0,43,0,0,0,0,0
O=C(O)/C=C/C(=O)Nc1ccc(Oc2ncnc3cc(Cl)ccc23)nc1,0,-,0,0,0,0,-
C1CCN(c2nc3nonc3nc2NCC2CCOCC2)CC1,0,43.5,0,0,0,0,0
CC(C)C(NC(=O)c1ccc(Cl)cc1)C(=O)NCC1CCCO1 (stereo not given),0,0,0,0,0,0,-
Cc1ccc(N=Nc2c(O)[nH]c3ccc(F)cc23)cc1,0,0,0,0,0,0,-
CCc1noc(C)c1C(=O)N(CCC(C)C)c1c(N)n(Cc2ccccc2)c(=O)[nH]c1=O,0,0,-,0,0,0,-
CC(C)Oc1cccc(C2NC(=O)c3ccccc3O2)c1 (stereo not given),0,0,0,0,0,0,-
O=C(/C=C/NNC(=O)c1ccccc1)c1ccc(Br)cc1,0,0,0,0,0,0,-
COc1cccc2nc3cc(C)c(C)cc3nc12,94.7,42.2,0,90.8,97.4,70.1,78.0
Cc1ccc(NC(=O)CS(=O)CC(=O)NCCCc2ccccc2)cc1Cl (stereo not given),0,41,0,0,0,0,0
CN(Cc1cn(-c2ccccc2)nc1-c1ccc(Cl)cc1)C(=O)CCC(=O)O,0,40.1,0,0,0,0,0
Cc1ccc(NC2=C(C(=O)c3ccccc3)N(C)S(=O)(=O)c3ccccc32)cc1,0,46,0,0,0,0,0
CSCC[C@H](NC(=O)N1C[C@H]2C[C@@H](C1)c1cccc(=O)n1C2)C(=O)Nc1ccc(NC(C)=O)cc1,0,46,0,0,0,0,0
COc1ccc(NC2CCCN(C(=O)CSc3ccccn3)C2)cc1OC (stereo not given),0,27.9,0,0,0,0,0
COc1cc(/C=N/N=C(/N)c2nonc2N)cc(Br)c1OCc1ccccc1C,0,0,0,0,0,0,-
O=C(NC1CCCC1)C(c1ccccn1)N(Cc1ccc(F)cc1)C(=O)c1csnn1 (stereo not given),0,0,0,0,0,0,-
SMILES,SENP8 block-1,SENP8 block-2,HSP90 inh,SENP6 inh,SENP7 block,Platelet DG rel,SENP8 conf
CCc1nnc(NS(=O)(=O)c2ccc(Nc3ccc([N+](=O)[O-])c4nonc34)cc2)s1,0,45.2,0,0,0,0,0
CC(C)[C@H]1C(=O)Nc2ccccc2N1C(=O)N[C@@H](Cc1ccccc1)C(=O)N[C@@H](C(=O)O)c1ccccc1,0,43.6,0,0,0,0,0
COc1ccc(C(=O)Nc2nc3ccccc3[nH]2)cc1OC,0,0,0,0,0,0,-
Cc1[nH][nH]c(=O)c1C(c1ccc(-c2ccc(F)cc2)o1)c1c(C)[nH][nH]c1=O,0,75.0,0,0,0,0,72.0
COc1ccc(C(=O)NCc2ccc(-c3nc4ccccc4s3)cc2)cc1OC,0,0,0,0,0,0,-
O=[N+]([O-])c1ccc(N/N=C/c2c[nH]c3ccccc23)cc1,0,52.1,0,0,0,0,0
C=C(Cl)COc1ccc2c(CCC)cc(=O)oc2c1,0,0,0,0,0,0,-
COc1ccc(CCN(C)c2ccc(S(=O)(=O)N3CCCC3)cc2[N+](=O)[O-])cc1OC,0,43.2,0,0,0,0,0
CCOC(=O)C1(Cc2ccc(OC)cc2)CCN(C(=O)[C@@H]2CCCN2C(C)=O)CC1,0,0,0,0,0,0,-
C[C@H]1CN([C@@H](C)CO)C(=O)CCCn2cc(nn2)CO[C@@H]1CN(C)C(=O)Nc1ccc(N2CCCCC2)cc1,-,0,-,-,-,-,-
CC(=O)c1cccc(NC(=O)c2ccc(-c3c(C)noc3C)c3ccoc23)c1,-,0,-,-,-,-,-
Cc1cccc2sc(N(CCN(C)C)C(=O)C3CCN(S(=O)(=O)c4cccs4)CC3)nc12,0,0,-,0,0,0,-
Cc1ccc(C(=O)COc2ccccc2-c2ccccc2)cc1,0,45,0,0,0,0,0
O=C(CC1SC(=O)N(c2ccccc2)C1=O)Nc1ccccc1 (stereo not given),0,0,0,0,0,0,-
O=C(C1CC(=O)N(c2ccc(F)c(Cl)c2)C1)N1CCOCC1 (stereo not given),-,0,-,-,-,-,-
COc1c(OC)c(O)c2c(=O)c(O)c(-c3ccccc3)oc2c1OC,0,41.7,0,0,0,0,0
CCOC(=O)c1sc(=S)n(-c2cc(OC)ccc2OC)c1N,0,40,0,0,0,0,0
CC1=NN(c2cc(Cl)c(S(=O)(=O)O)cc2Cl)C(=O)C1,-,65.9,-,-,-,-,0
CC(=O)C1=C(C)NC2(O)c3ccccc3C(=O)C12O (stereo not given),0,66,0,0,0,0,53
CN(C)c1cc(Nc2cccc(O)c2)c([N+](=O)[O-])c2nonc12,0,45.0,0,0,0,0,0
CCCCCC(=O)Nc1nc(C)c(-c2csc(Nc3ccccc3OCC)n2)s1,0,0,0,0,0,0,-
COc1ccc2c(c1)CCC/C2=N/OC(=O)c1ccccc1OC,0,0,0,0,0,0,-
COc1ccc(C(CNC(=O)c2ccc(S(=O)(=O)Nc3ccccc3OC)cc2)N2CCCC2)cc1 (stereo not given),-,0,-,-,-,-,-
